# Values joined by “and” are separate entries in the source; they are usually repeats but may differ in a detail not shown here. Equal values may be shown once. Where a name gives a salt, the structure may show the parent alone.
# Tested on: Neuro-2a
# Assay: neurite formation score, plate-normalized to DMSO control mean 5.04 (score (0-8 scale)); higher = more or longer neurites
# Conditions: 1 µM
# Experimental: (§1)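 Neuro-2a mouse neuroblastoma cells in PLL-coated 96-well plates were pre-treated for 1 h in DMEM(+) with each kinase inhibitor at 1 µM, then switched to serum-free DMEM(-) with inhibitor to induce neurite outgrowth and fixed about 2-3 h later. Three blinded observers scored neurite formation from 0 (no neurites) to 8 (long neurites on almost all cells).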
row,SMILES,neurite formation score
1,Cc1nc(Nc2ncc(C(=O)Nc3c(C)cccc3Cl)s2)cc(N2CCN(CCO)CC2)n1,1.57
2,Brc1c(Br)c(Br)c2n[nH]nc2c1Br,5.47
3,O=C(Nc1c[nH]nc1-c1nc2ccc(CN3CCOCC3)cc2[nH]1)NC1CC1,4.02
4,OCCn1cc(-c2ccc3c(c2)CC/C3=N\O)c(-c2ccncc2)n1,3.69
5,O=C(Cc1ccc(-c2ccc(OCCN3CCOCC3)cc2)cn1)NCc1ccccc1 [KX2-391 dihydrochloride],0.692
6,COc1ccc(-c2ccc3ncc4c(c3c2)n(-c2ccc(N3CCNCC3)c(C(F)(F)F)c2)c(=O)n4C)cn1,4.29
7,Cc1ccc(-n2nc(C(C)(C)C)cc2NC(=O)Nc2ccc(OCCN3CCOCC3)c3ccccc23)cc1 [BIRB 796 (Doramapimod)],4.57
8,C[C@@H](Oc1cc(-n2cnc3ccc(CN4CCN(C)CC4)cc32)sc1C(N)=O)c1ccccc1C(F)(F)F,4.29
9,Cc1cc2c(F)c(Oc3ncnn4cc(OC[C@@H](C)O)c(C)c34)ccc2[nH]1,4.57
10,CNC(=O)c1cc(Oc2ccc(NC(=O)c3cccc(C(F)(F)F)c3)cc2)ccn1,3.57
11,COc1cc(-c2cc(-c3ccc(N4CCNCC4)cc3)cnc2C)cc(OC)c1OC,4.47
12,O=c1ncn2nc(Sc3ccc(F)cc3F)ccc2c1-c1c(Cl)cccc1Cl,4.29
13,COc1c(C)c(C(=O)c2ccc(N)c(C(=O)O)c2)n2ccccc12,4.96
14,COc1ccc(CNc2nc(N(CCO)CCO)nc3c2ncn3C(C)C)cc1,5.57
15,O=C(NOCC(O)CO)c1cc(Br)c(F)c(F)c1Nc1ccc(I)cc1F (stereo not drawn),4.57
16,Oc1ccc(-c2nc(-c3ccc(F)cc3)c(-c3ccncc3)[nH]2)cc1,4.57
17,N#CCNC(=O)c1ccc(-c2ccnc(Nc3ccc(N4CCOCC4)cc3)n2)cc1,4.69
18,COc1cc2ncnc(Nc3ccc(O)cc3)c2cc1OC,5.02
19,CNC(=O)c1cc(COc2nnc(Nc3ccc(Cl)cc3)c3ccoc23)ccn1 [Telatinib (BAY 57-9352)],4.96

row,SMILES,neurite formation score
1,CC(C)N(CCC(=O)c1ccc2ccccc2c1)Cc1ccccc1,5.02
2,CCN(CC)CCNC(=O)c1c(C)[nH]c(/C=C2\C(=O)Nc3ccc(F)cc32)c1C [Sunitinib],5.63
3,Cn1c(Nc2ccc(C(F)(F)F)cc2)nc2cc(Oc3ccnc(-c4ncc(C(F)(F)F)[nH]4)c3)ccc21,4.24
4,Nc1nc(Nc2ccc(S(N)(=O)=O)cc2)nn1C(=O)c1c(F)cccc1F,5.02
5,NC(=S)N/N=C/c1ncccc1N [Triapine],4.88
6,COc1cc2ncnc(Oc3cccc(NC(=O)Nc4cc(C(C)(C)C(F)(F)F)on4)c3)c2cc1OC,5.24
7,CN1C/C=C/CCOc2cccc(c2)-c2ccnc(n2)Nc2cccc(c2)C1,2.8
8,"CCCCCCCCCCCCCCCCCC(=O)OC[C@H](CO)OC(=O)CCCCCCCCCCCCCCCCC [1,2-Distearoyl-sn-glycerol]",4.54
9,Clc1ccc(C2(c3ccc(-c4cn[nH]c4)cc3)CCNCC2)cc1,5.24
10,Oc1cc(O)cc(/C=C/c2ccc(O)c(O)c2)c1 [Piceatannol],4.88
11,"S=C(NCc1ccc2c(c1)OCO2)N1CCN(c2ncnc3c2oc2ccccc23)CC1 [Amuvatinib (MP-470, HPK 56)]",4.69
12,COc1ccc(S(=O)(=O)N(C(C)=O)c2ccccc2/C=C/c2cc[n+]([O-])cc2)cc1,0.569
13,CCS(=O)(=O)N1CCN(c2ccc(Nc3ncc(C(N)=O)c(NC4CC4)n3)cc2)CC1,4.54
14,CO[C@H]1C[C@@H]2CC[C@@H](C)[C@@](O)(O2)C(=O)C(=O)N2CCCC[C@H]2C(=O)O[C@H]([C@H](C)C[C@@H]2CC[C@@H](O)[C@H](OC)C2)CC(=O)[C@H](C)/C=C(\C)[C@@H](O)[C@@H](OC)C(=O)[C@H](C)C[C@H](C)/C=C/C=C/C=C/1C [Rapamycin (Sirolimus)],4.57
15,CC(C)(C)c1nc(-c2cccc(NS(=O)(=O)c3c(F)cccc3F)c2F)c(-c2ccnc(N)n2)s1,5.02 and 5.29
16,CNC(=O)c1ccccc1Nc1cc(Nc2ccc(N3CCOCC3)cc2OC)ncc1C(F)(F)F,5.02
17,Nc1cc(C(F)(F)F)c(-c2cc(N3CCOCC3)nc(N3CCOCC3)n2)cn1,5.24
18,O=S(=O)(c1cccc2c(O)nccc12)N1CCCNCC1 [Hydroxyfasudil hydrochloride],3.8

# Tested on: Neuro-2a
# Assay: as above
# Conditions: 0.1 µM
# Experimental: as §1, with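 “at 0.1” for “at 1”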
row,SMILES,neurite formation score
1,OCCn1cc(-c2ccc3c(c2)CC/C3=N\O)c(-c2ccncc2)n1,4.58
2,O=C(Cc1ccc(-c2ccc(OCCN3CCOCC3)cc2)cn1)NCc1ccccc1 [KX2-391 dihydrochloride],0.584
3,Cc1ccc(-n2nc(C(C)(C)C)cc2NC(=O)Nc2ccc(OCCN3CCOCC3)c3ccccc23)cc1 [BIRB 796 (Doramapimod)],4.21
4,COc1cc(-c2cc(-c3ccc(N4CCNCC4)cc3)cnc2C)cc(OC)c1OC,5.09
5,O=c1ncn2nc(Sc3ccc(F)cc3F)ccc2c1-c1c(Cl)cccc1Cl,4.92
6,COc1ccc(CNc2nc(N(CCO)CCO)nc3c2ncn3C(C)C)cc1,4.04
7,O=C(NOCC(O)CO)c1cc(Br)c(F)c(F)c1Nc1ccc(I)cc1F (stereo not drawn),4.88
8,COc1cc2ncnc(Nc3ccc(O)cc3)c2cc1OC,4.25
9,CCN(CC)CCNC(=O)c1c(C)[nH]c(/C=C2\C(=O)Nc3ccc(F)cc32)c1C [Sunitinib],5.58
10,NC(=S)N/N=C/c1ncccc1N [Triapine],3.75
11,"CCCCCCCCCCCCCCCCCC(=O)OC[C@H](CO)OC(=O)CCCCCCCCCCCCCCCCC [1,2-Distearoyl-sn-glycerol]",5.42
12,Clc1ccc(C2(c3ccc(-c4cn[nH]c4)cc3)CCNCC2)cc1,4.54
13,COc1ccc(S(=O)(=O)N(C(C)=O)c2ccccc2/C=C/c2cc[n+]([O-])cc2)cc1,3.54
14,CO[C@H]1C[C@@H]2CC[C@@H](C)[C@@](O)(O2)C(=O)C(=O)N2CCCC[C@H]2C(=O)O[C@H]([C@H](C)C[C@@H]2CC[C@@H](O)[C@H](OC)C2)CC(=O)[C@H](C)/C=C(\C)[C@@H](O)[C@@H](OC)C(=O)[C@H](C)C[C@H](C)/C=C/C=C/C=C/1C [Rapamycin (Sirolimus)],5.54
15,CNC(=O)c1ccccc1Nc1cc(Nc2ccc(N3CCOCC3)cc2OC)ncc1C(F)(F)F,5.58
16,O=S(=O)(c1cccc2c(O)nccc12)N1CCCNCC1 [Hydroxyfasudil hydrochloride],2.09
